This is a sample that favours compounds with a hit; in the whole collection about 15% have one here.
TDP1 cell CPT: DT40-hTDP1 cell growth loss with CPT | hit rate 12% among 420,000 | Potency, µM (highest dose often 46.2 µM), for the others: top-dose activity change, negative = growth inhibition, hits mostly inhibitors | chicken DT40 Tdp1-/-;hTDP1 cells + 20 nM CPT, ATP luminescence, 48 h; further: nearly all actives have a fitted effect of over 55% in size
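Cell growth measured by CellTiter-Glo luminescence after a minimum 48 h, 37 C compound exposure with 20 nM CPT in Tdp1-knockout DT40 cells stably expressing hTDP1, seeded 400/well; qHTS titration format.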
ELG1 DNA repair: inhibitors of ELG1-dependent DNA repair in HEK293T cells; hit rate 2.3% among 330,000; HEK293T ELG1-luciferase reporter, luminescence, 16 h; DNA damage induced by 5-fluorouridine; Potency, µM (top dose mostly 46.1 µM), without a hit: top-dose activity change, negative = inhibition, hits mostly inhibitors; further: nearly all actives have a fitted effect of over 55% in size
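Cells (2,000 per well) received 5-fluorouridine plus test compound or DMSO and were incubated 16 hr at 37 °C, 5% CO2. Luciferase activity was read by luminescence 30 min after ONE-Glo addition; signal suppression marked inhibition of damage-induced ELG1 function.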
DT40 TDP1 no CPT: qHTS for Inhibitors of human tyrosyl-DNA phosphodiesterase 1 (TDP1): qHTS in cells in absence of CPT. AID 686978, 2013. hit rate 15% among 420,000. Potency, µM (titrated, usually from 46.2 µM), for the others: at the top dose activity change, negative = growth inhibition, usual class: inhibitors. DT40 Tdp1-/- hTDP1 cells, no CPT, ATP luminescence, 48 h; further: nearly all actives have a fitted effect of over 55% in size
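Seeded 400 DT40-hTDP1 cells/well (vehicle DMSO, no 20 nM CPT); pinned compounds; ≥48 hr at 37 °C; CellTiter-Glo luminescence as viability measure.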
VP16 counter: inhibits Gal4-VP16 luciferase reporter, ROR gamma counter-screen | Drosophila S2 Gal4-VP16 UAS-luciferase, luminescence, 20 h | Potency, µM (series often up to 53.6 µM), for inactives: at the highest dose activity, negative = inhibition, hits mostly inhibitors | hit rate 3.5% among 310,000 | AID 2546;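 further: Gal4-VP16 expression switched on by copper sulfate through the metallothionein promoter; nearly all actives have a fitted effect of over 50% in size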
RORgamma inh: blocks mouse ROR gamma transcriptional activity; hit rate 5.4% among 310,000; Potency, µM (highest dose often 53.6 µM), for the others: at the highest dose activity change, negative = inhibition, actives largely listed as inhibitors; P51450; Drosophila S2 Gal4-RORgamma UAS-luciferase reporter, 20 h; further: nearly all actives have a fitted effect of over 60% in size
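Luminescence from a UAS-regulated Photinus luciferase reporter in stably transfected Drosophila Schneider cells is measured; decreased signal marks ROR gamma inhibition. Fusion expression is induced by 700 uM copper sulfate for 20 hr.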
ALOX12 inh: inhibitors of human 12S-lipoxygenase ALOX12. purified 12hLO, xylenol orange hydroperoxide absorbance. P18054. hit rate 1.1% among 580,000. AID 1671190. Potency, µM (top dose mostly 108 µM), without a hit: at the top dose activity change, negative = inhibition, most hits filed as inhibitors
Target sequence (P18054 whole entry, looked up): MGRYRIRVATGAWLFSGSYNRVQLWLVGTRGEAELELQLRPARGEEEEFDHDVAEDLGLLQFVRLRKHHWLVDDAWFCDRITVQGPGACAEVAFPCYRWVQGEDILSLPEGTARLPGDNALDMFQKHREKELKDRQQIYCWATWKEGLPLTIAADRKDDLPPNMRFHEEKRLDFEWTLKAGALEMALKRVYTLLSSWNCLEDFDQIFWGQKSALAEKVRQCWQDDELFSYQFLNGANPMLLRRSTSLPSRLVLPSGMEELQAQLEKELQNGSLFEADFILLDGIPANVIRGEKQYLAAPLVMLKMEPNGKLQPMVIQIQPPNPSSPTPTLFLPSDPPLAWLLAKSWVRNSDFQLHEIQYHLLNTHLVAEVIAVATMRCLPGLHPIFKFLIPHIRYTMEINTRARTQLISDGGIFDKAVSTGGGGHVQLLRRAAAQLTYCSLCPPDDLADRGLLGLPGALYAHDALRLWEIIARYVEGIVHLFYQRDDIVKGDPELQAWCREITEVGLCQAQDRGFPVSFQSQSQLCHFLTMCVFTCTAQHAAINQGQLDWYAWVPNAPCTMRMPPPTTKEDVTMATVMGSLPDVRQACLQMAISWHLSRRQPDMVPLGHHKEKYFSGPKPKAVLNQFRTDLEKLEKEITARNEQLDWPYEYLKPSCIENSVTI
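Purified human 12hLO at 150 nM in 25 mM Hepes, 0.01% Triton X-100, pH 7.0, preincubated 15 min at room temperature with compound. Reaction started with 40 uM arachidonic acid, 30 min at room temperature. Hydroperoxide measured by Fe-xylenol orange, 573/405 nm absorbance ratio.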
Numbers without * were called inactive; [ ] = remark or other dose. The call rests on the fitted dose curve; in most records, active means well fitted curve in the direction sought with a large enough effect; inconclusive means small, poorly fitted or top-dose-only effect, or another doubt; inactive means no such curve, though single readings can be large; an effect the other way counts as inactive or inconclusive. On the % scale 0 is the no-effect control and ±100 the full control effect; potency means the concentration at half of the fitted maximal effect.

Results for O=[N+]([O-])c1ccc(NN=CC2CCCCCC2)c([N+](=O)[O-])c1 ?
TDP1 cell CPT: 15µM*; DT40 TDP1 no CPT: 13µM*; ALOX12 inh: inconclusive

What do the screens show for `Cc1cccc(C)c1OCc1cc(C(=O)N(Cc2nccn2C)C(C)C)no1`?
TDP1 cell CPT: 15µM*; ELG1 DNA repair: inconclusive; DT40 TDP1 no CPT: 10µM*; VP16 counter: -11%; RORgamma inh: -12%; ALOX12 inh: 3%

How did CC(Sc1nc(-c2ccco2)nc2ccccc12)C(=O)N(C)C (centres undefined) do in these assays?
ALOX12 inh: -21%

What do the screens show for `O=C1CCCCCN1C(=O)c1ccccc1`?
TDP1 cell CPT: -9%; DT40 TDP1 no CPT: -8%; ALOX12 inh: -16%

What do the screens show for `O=C(N/N=C/c1c[nH]c2ccccc12)c1ccc2c(c1)OCCO2`?
TDP1 cell CPT: inconclusive; ELG1 DNA repair: inconclusive; DT40 TDP1 no CPT: 16µM*; VP16 counter: 2%; RORgamma inh: -27%; ALOX12 inh: 238%

What do the screens show for `Fc1ccccc1Cn1c(-c2ccccc2)nc2ccccc21`?
TDP1 cell CPT: inconclusive; DT40 TDP1 no CPT: 7.3µM*; ALOX12 inh: -15%

What do the screens show for `CN(C)c1ccc(/C=C2\N=C(c3ccc(Cl)c([N+](=O)[O-])c3)NC2=O)cc1`?
TDP1 cell CPT: inconclusive; ELG1 DNA repair: 8%; DT40 TDP1 no CPT: 10µM*; VP16 counter: -4%; RORgamma inh: 2%; ALOX12 inh: -13%

What do the screens show for `CCOc1ccc(NC(=O)NCCN2CCN(c3cccc(C)c3C)CC2)cc1`?
TDP1 cell CPT: 21µM*; ELG1 DNA repair: inconclusive; DT40 TDP1 no CPT: 21µM*; VP16 counter: 4%; RORgamma inh: -24%; ALOX12 inh: 0%

What do the screens show for `COc1ccc(S(=O)(=O)Nc2ccc3c(c2)C(=O)N([C@@H](C)CO)C[C@@H](C)[C@H](CN(C)S(=O)(=O)c2ccc(F)cc2)OCCCC[C@H](C)O3)cc1`?
TDP1 cell CPT: inconclusive; DT40 TDP1 no CPT: inconclusive; ALOX12 inh: -9%

Results for COc1ccc(C)cc1NC(=O)NCc1cccn1Cc1ccccc1 ?
TDP1 cell CPT: -19%; DT40 TDP1 no CPT: inconclusive; ALOX12 inh: -14%

Results for Cc1ccc(S(=O)(=O)c2ccc(Cl)cc2)cc1S(=O)(=O)N1CCN(C)CC1 ?
TDP1 cell CPT: 14µM*; ELG1 DNA repair: -12%; DT40 TDP1 no CPT: inconclusive; VP16 counter: 20%; RORgamma inh: 35%; ALOX12 inh: 10%

Results for CCSc1nnc(NC(=O)c2nc(S(=O)(=O)Cc3ccc(F)cc3)ncc2Cl)s1 ?
TDP1 cell CPT: 13µM*; ELG1 DNA repair: -24%; DT40 TDP1 no CPT: 10µM*; VP16 counter: 11µM*; RORgamma inh: inconclusive; ALOX12 inh: -6%

How did CCOC(=O)C1(Cc2cccc(F)c2)CCN(Cc2cnn(CC)c2)CC1 do in these assays?
TDP1 cell CPT: -24%; ELG1 DNA repair: -6%; DT40 TDP1 no CPT: inconclusive; VP16 counter: 8%; RORgamma inh: 2%; ALOX12 inh: -1%

How did Cc1ccc(C)c(NC(=O)c2nc(Cl)ccc2Cl)c1 do in these assays?
TDP1 cell CPT: -19%; ELG1 DNA repair: inconclusive; DT40 TDP1 no CPT: 0%; VP16 counter: inconclusive; RORgamma inh: -10%; ALOX12 inh: -1%

Results for Cc1cc(C(=O)N2CC[C@H](NC(=O)c3snnc3C)C[C@H]2C(=O)N[C@@H](Cc2cccs2)C(N)=O)n(C)n1 ?
ALOX12 inh: 11%

How did O=C(NCc1ccncc1)c1cc(-c2ccc(F)cc2)nc2ccccc12 do in these assays?
ALOX12 inh: 4%

Results for O=C1CC(c2ccccc2)N(C(=O)C2CC2)CCCN(C(=O)c2ccc3cc[nH]c3c2)CCN1 (centres undefined) ?
ALOX12 inh: 16%

Results for COc1ccc(-c2c3c(nc4sc(C(=O)Nc5ccc(Cl)cc5)c(N)c24)CC(C)(C)CC3=O)cc1 ?
TDP1 cell CPT: 16µM*; DT40 TDP1 no CPT: 8.2µM*; ALOX12 inh: -20%

What do the screens show for `CC(C)Cn1c(SCC#N)nc2ccccc2c1=O`?
TDP1 cell CPT: -18%; ELG1 DNA repair: 11%; DT40 TDP1 no CPT: inconclusive; VP16 counter: -2%; RORgamma inh: -12%[10 µM]; ALOX12 inh: 0%

What do the screens show for `CC(C)c1ccc(Nc2c([N+](=O)[O-])c(=O)n(C)c3ccccc23)cc1`?
TDP1 cell CPT: 1%; ELG1 DNA repair: -19%; DT40 TDP1 no CPT: inconclusive; VP16 counter: -8%; RORgamma inh: 19%; ALOX12 inh: 1%

What do the screens show for `CC(=O)N1CCC(C(=O)N2CC(c3nc(CCOc4cccc(C)c4)no3)C2)CC1`?
ALOX12 inh: 88%

How did NC(=S)N/N=C/c1ccc(-c2cc(Cl)c(Cl)cc2Cl)o1 do in these assays?
TDP1 cell CPT: 3.7µM*; ELG1 DNA repair: 2%; DT40 TDP1 no CPT: 4.6µM*; VP16 counter: 1.1µM*; RORgamma inh: 0.56µM*; ALOX12 inh: inconclusive

How did CCc1ccc(OCC2Cn3c(nc4c3c(=O)[nH]c(=O)n4C)O2)cc1 (centres undefined) do in these assays?
TDP1 cell CPT: inconclusive; ELG1 DNA repair: inconclusive; DT40 TDP1 no CPT: 26µM*; VP16 counter: -14%; RORgamma inh: 37%; ALOX12 inh: -17%

What do the screens show for `COc1ccc(OC)c(CN(CCCN2CCOCC2)C(=O)Nc2ccccc2)c1`?
TDP1 cell CPT: -1%; ELG1 DNA repair: 12%; DT40 TDP1 no CPT: 8%; VP16 counter: -2%; RORgamma inh: 33%; ALOX12 inh: -20%

Results for C=CCn1c(-c2ccc(Cl)cc2)cnc1SC(C)C(N)=O (centres undefined) ?
TDP1 cell CPT: -28%; ELG1 DNA repair: 8%; DT40 TDP1 no CPT: -1%; VP16 counter: inconclusive; RORgamma inh: 7.9µM*; ALOX12 inh: 0%

Results for O=C1[C@H](Cc2ccccc2)NCC=CC[C@H](c2ccco2)N1Cc1ccccc1 ?
TDP1 cell CPT: 21µM*; DT40 TDP1 no CPT: inconclusive; ALOX12 inh: inconclusive

What do the screens show for `CC(=O)c1cccc(NS(=O)(=O)c2ccc(N/C=C\C(=O)c3ccc(F)cc3)cc2)c1`?
TDP1 cell CPT: 13µM*; ELG1 DNA repair: inconclusive; DT40 TDP1 no CPT: 10µM*; VP16 counter: 7%; RORgamma inh: 23%; ALOX12 inh: -6%

Results for CCCc1nc2ccccc2n1Cc1ccccc1OC ?
TDP1 cell CPT: 2%; ELG1 DNA repair: inconclusive; DT40 TDP1 no CPT: inconclusive; VP16 counter: inconclusive; RORgamma inh: 6.3µM*; ALOX12 inh: 1%

Results for CCOc1ccccc1NC(=O)C1Cc2ccccc2CN1S(C)(=O)=O (centres undefined) ?
TDP1 cell CPT: 0%; ELG1 DNA repair: -3%; DT40 TDP1 no CPT: -17%; VP16 counter: 1%; RORgamma inh: 0%; ALOX12 inh: 0%

Compound activity deposited in PubChem BioAssay by National Center for Advancing Translational Sciences (NCATS).
